Pf Dd2 growth: Plasmodium falciparum Dd2 growth inhibition; AID 1347417; P. falciparum Dd2 growth, SYBR Green, 72 h; 4.3% of 120,000 active; Potency, µM (highest dose often 28.9 µM), without a hit: top-dose activity, negative = inhibition, usual class: inhibitors; active means well fitted inhibition curve with a large enough effect;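 further: plate controls were DMSO vehicle for no effect and reference drug for full effect; nearly all actives have a fitted effect of over 65% in size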
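Infected erythrocytes (Dd2, 0.3% parasitemia, 2.5% hematocrit final) are added to compound in RPMI-1640/Albumax II medium, grown 72 h at 37C in low oxygen, then lysed with saponin/Triton-X containing SYBR Green and read by fluorescence.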
* marks the source's active call; other numbers are inactive results; i = inactive; [ ] = another dose, or the depositor's remark. The full list was thinned out, with hits kept by preference. Potency means the concentration at half of the fitted maximal effect.

SMILES | Pf Dd2 growth
COc1ccc(CNC(=O)C(=O)Nc2cccc(C)c2C)cc1 | 28.7%
COc1cccc(CNC(=O)[C@@H]2C[C@@H](O)CN2C2CCN(C(=O)c3ccccc3)CC2)c1 | -1.9%
COc1cccc(CN2CCCN(Cc3ccncc3)C(c3ccccc3)CC(=O)NCC2)c1 (stereo not drawn) | 1.41µM*
CCCCN(CC)C(=O)Cn1ccn2nc3c(c2c1=O)CCCC3 | i
COc1ccc2c(c1)OCC(CNC(=O)c1ccc(N3CCN(C)CC3)cc1)C2 (stereo not drawn) | -26.5%
COc1cccc(N2CCN(C(=O)c3cnn(C(C)(C)C)c3C3CCN(C(=O)OC(C)(C)C)CC3)CC2)c1 | 12.6µM*
N#CC1CCN(C(=O)c2nc(-c3ccc(F)cc3)c3cnccn23)CC1 | i
COCCN(C)C[C@@H]1CN(C(=O)c2ccc3c(c2)CCC3)C[C@@H]1CO | -15.4%
CCC(=O)N1CCc2cc(Br)cc(S(=O)(=O)N3CCCC(C(=O)Nc4cc(C)ccc4OC)C3)c21 (stereo not drawn) | i
Cc1cccc(CN2CCCC3(CCN(C(=O)c4ccc(=O)[nH]c4)C3)C2=O)c1 (stereo not drawn) | -20.6%
CC(=O)N[C@@H]1CN(Cc2ccc(F)c(Br)c2)C[C@H]1CO | -25.7%
O=C(Nc1ccc(F)cc1F)c1cc2ccc3cccnc3c2[nH]1 | 24.8%
Cc1ccc(NC(=O)C(=O)NCC(c2cccnc2)N2CCOCC2)cc1C (stereo not drawn) | -16.1%
O=C(COc1ccc(F)cc1)N1CCCC(c2noc(COc3ccccc3)n2)C1 (stereo not drawn) | 6.31µM*
COc1ccc(C(=O)N2C[C@@H]3OCC(=O)N(CC4CC4)[C@@H]3C2)cc1 | 8.2%[44.1 µM]
CCC(C(=O)NCc1ccc(OC)c(OC)c1)n1nc(C)c2c(C)n(-c3ccc(C)cc3)nc2c1=O (stereo not drawn) | 2.82µM*
Cc1cccc(OCCCn2c(CCNC(=O)C3CCCCC3)nc3ccccc32)c1 | 14.1µM*
NC(=O)c1csc(S(=O)(=O)N2CCC(CO)(CN3CCCC3)CC2)c1 | -27.6%
COC(=O)c1cc2n(n1)CCN(C(=O)CCc1cccc(OC)c1)C2 | -13.9%
COc1ccc(C)cc1NC(=O)Cn1c(N(C)Cc2ccccc2)nc(C)cc1=O | -38.2%
Cc1cccc(-c2ocnc2C(=O)N2CC[C@H](CO)[C@H](NC(=O)C3CC3)C2)c1 | 4.1%
c1cncc(Nc2cc3c(cn2)CN(Cc2cccs2)CCN3)c1 | -0.3%[44.1 µM]
CC(C)c1ccc(CC(=O)N2CCCc3ncc(C(=O)NCC(C)(C)CO)cc32)cc1 | i
COc1ccc(C(=O)N2CCC3(CC2)CC(CO)N(C(=O)c2ccccc2)C3)cc1 (stereo not drawn) | -28.3%
COc1ccc(CNC[C@H]2O[C@H](Cc3cc(-c4cccc(O)c4)on3)CC[C@@H]2O)cc1 | i
SMILES | Pf Dd2 growth
CC(C)NC(=O)Nc1ccc2c(c1)N(C)C(=O)c1ccccc1S2 | 3.8%
O=C(CCn1ccc(=O)[nH]c1=O)N1CCc2nc(-c3ccccc3)[nH]c2C1 | i
COc1ccc(NC(=O)c2sc3nc4c(cc3c2N)CN(Cc2ccccc2)CC4)cc1 | i
Cc1nc2c(OCC(=O)OC(C)(C)C)cccn2c(=O)c1-c1cc(C)n(-c2ccc(Cl)cc2)n1 | i
Cn1nccc1C(=O)N1CCC(N2CC3CC(C2)[C@H]2CCCC(=O)N2C3)CC1 (stereo partly drawn) | 1.7%
Cc1ccc(-c2cn3c(n2)N(C(=O)c2cnn4cccnc24)CCC3)cc1 | -6.4%
CCN(CC)CC(C)CNC(=O)c1cc(-c2ccc(Br)s2)nc2ccccc12 (stereo not drawn) | 11.2µM*
O=C(c1cccnc1)N1CCC2(COc3ncccc3[S+](=O)([O-])N2)C1 (stereo not drawn) | 9.0%
Cn1cc(CN2C[C@H](C(=O)Nc3cccc(F)c3)C[C@H]2c2cccc(C(F)(F)F)c2)cn1 | -10.5%
COc1cc(NC(=O)CC2=C3CCCCC3NC2=O)cc(OC)c1 (stereo not drawn) | -19.5%
O=c1cc(-c2ccncc2)oc2c(-c3cccc4[nH]ccc34)nccc12 | 10µM*
O=C(O)CC1(CC(=O)N[C@H]2CO[C@H]3[C@@H]2OC[C@@H]3n2nnnc2Oc2ccccc2)CCCC1 | 21.2%
O=C(N[C@H]1[C@H](O)[C@H](O)C[C@@H]1c1cccnc1)c1ccccc1 | -15.7%[44.1 µM]
Cc1cn2nc(C(=O)NCc3ccccc3Cl)cc2c(N2CCCC2)n1 | 8.91µM*
Cc1ccc(C2=NC3(CCN(C(=O)c4c[nH]c5ccccc45)CC3)ON2)cc1 | -12.8%
FC(F)(F)c1ccc2c(c1)nc1n2[C@@H](CNCc2cccnc2)COC1 | i
COc1ccc(C(=O)N2CCOC(CCCC(C)C)C2)o1 (stereo not drawn) | -22.8%
CN(CC1CCOC1)C(=O)Cc1ccccc1 (stereo not drawn) | i[5.79 µM]
COc1ccc(C(=O)N2CCC3(CC2)N=C(c2cccc(Br)c2)NO3)c(OC)c1 | 49.9%
Cc1nc(-c2ccccc2)sc1-c1ccc(SCC(=O)Nc2cccc(C(F)(F)F)c2)nn1 | -7.8%
COc1ccc(CCNC(=O)c2ccc(Nc3nc4ccccc4n4nnnc34)cc2)cc1OC | 8.91µM*
